D2 PAM-1: positively modulates the human D2 dopamine receptor allosterically; 340,000 tested, 0.34% active; potentiation, % at 10 µM; HEK293 T-REx D2, calcium flux, EC20 dopamine potentiation; P14416; AID 485347;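 active = potentiation over 3 SD above the plate norm, cut at about 30% in these data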
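Primary screen. Calcium kinetics in induced HEK293 T-REx D2 cells: compound pre-addition 180 s, EC20 dopamine, 180 s more.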
Anesthetic bind: candidate novel general anesthetic via apoferritin binding; apoferritin/1-aminoanthracene competitive binding, fluorescence; P02791; Potency, µM (series often up to 77.5 µM), most hits filed as inhibitors; 350,000 tested, 0.074% active; also: nearly all actives have a fitted effect of over 20% in size
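Horse-spleen apoferritin (10 uM) in 50% saturated 1-aminoanthracene in PBS was incubated 10 min at room temperature with compound. Fluorescence (ex 380, em 535 nm) was normalized to free and bound 1-AMA, with concentration-response fitted by a four-parameter Hill equation.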
D2 antagonist: antagonizes the human D2 dopamine receptor | P14416 | HEK293 TREx D2 cells, calcium flux, dopamine EC80 | inhibition, % at 10 µM | 340,000 tested, 2% active | AID 485344; in the data active = inhibition above about 30%; inactive = below that, where a call was filed
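Cells plated overnight at 30 C with tetracycline; no-wash calcium dye, 30–90 min RT; 10 s baseline; compound pinned; 180 s read; EC80 dopamine added; another 180 s read.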
D2 PAM-2: positive allosteric modulators of human D2 dopamine receptor. DiscoveRx D2 beta-arrestin cells, luminescence, 90 min; 100% = 57 uM dopamine signal. AID 624464. 360,000 tested, 0.23% active. P14416. potentiation, % (test concentration not listed); in the data active = potentiation above about 50%; inconclusive = mostly about 30% to 49%
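PathHunter D2 cells, attached overnight at 37 deg C, received compound in DMSO plus dopamine at EC20 (50 nM final) for 90 min at 37 deg C. Beta-arrestin recruitment was read as luminescence after 1 h with detection reagent at ambient temperature.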
D2 ag-1: agonists of human D2 dopamine receptor (beta-arrestin) | P14416 | DiscoveRx PathHunter D2 beta-arrestin, luminescence, 90 min; 100% = 57 uM dopamine signal | activation, % (no concentration beside the values) | 360,000 tested, 0.084% active; in the data active = activation above about 40%; inconclusive = between about 15% and that limit
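Agonist mode: compounds alone added to overnight-plated D2 PathHunter cells for 90 min at 37 C, with 57 uM final dopamine (EC100) defining full response. Beta-arrestin recruitment detected by chemiluminescent reagent, read after 1 h at ambient temperature.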
D2 ag-2: agonists of human D2 dopamine receptor | AID 485358 | activation, % at 2 µM | 340,000 tested, 0.53% active | HEK293 T-REx D2 cells, calcium flux agonist mode | P14416;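 active = activation over 3 SD above normal in the single-dose calcium agonist read, cut at about 30% in these data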
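In this primary screen, compounds producing a positive calcium signal within 180 s of addition to tetracycline-induced, force-coupled HEK293 Trex D2 cells are flagged; cells are dye-loaded with a no-wash calcium kit beforehand.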
D3 arrestin ag: activates human D3 dopamine receptor beta-arrestin recruitment; shares compounds with D2 ag-2; DiscoveRx D3 beta-arrestin cells, luminescence, 90 min; Potency, µM (highest dose often 76.9 µM), hits mostly activators; 2,300 tested, 4% active; AID 720506; also: nearly all actives have a fitted effect of over 70% in size
Target sequence (P35462 whole entry, looked up): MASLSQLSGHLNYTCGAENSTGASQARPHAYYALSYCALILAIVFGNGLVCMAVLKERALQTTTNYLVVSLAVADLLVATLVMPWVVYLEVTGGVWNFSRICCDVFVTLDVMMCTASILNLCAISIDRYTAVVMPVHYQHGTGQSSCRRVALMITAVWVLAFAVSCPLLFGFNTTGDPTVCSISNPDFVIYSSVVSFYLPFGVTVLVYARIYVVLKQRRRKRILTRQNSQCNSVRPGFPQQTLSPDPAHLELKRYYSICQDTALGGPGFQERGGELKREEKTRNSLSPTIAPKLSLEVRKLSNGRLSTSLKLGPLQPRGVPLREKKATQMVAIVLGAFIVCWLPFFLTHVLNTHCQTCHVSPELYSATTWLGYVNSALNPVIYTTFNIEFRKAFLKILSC
D2 ag-3: counter-screen for D3 agonists: human D2 dopamine receptor agonism | shares compounds with D2 ag-2 | DiscoveRx PathHunter D2 beta-arrestin, luminescence, 90 min; response scale: percent relative to full dopamine signal | Potency, µM (series often up to 76.9 µM), actives largely listed as activators | 2,300 tested, 5.9% active; also: nearly all actives have a fitted effect of over 70% in size
Large screens that a line does not name were inactive (follow-up assays come after a bar, where shown). Only some compounds are listed: those with a hit (about 2.5% of all), similar ones and a draw of the others. Unless noted, calls follow the shape of the dose curve; as a rule, active = well fitted curve in the direction sought with a large enough effect; inconclusive = small, poorly fitted or top-dose-only effect, or another doubt; inactive = no such curve, though single readings can be large; an effect the other way counts as inactive or inconclusive.

Cc1ccc(C)c(NC(=S)N2CCN(c3ccccn3)CC2)c1	none | D3 arrestin ag inactive | D2 ag-3 inactive
CCN1CCCC1CNC(=O)c1cc(OC)c(OC)c(OC)c1 (stereo unspecified)	none
C=CCn1c(SC(C)C(=O)c2c(N)n(C)c(=O)n(C)c2=O)nnc1-c1ccoc1C (stereo unspecified)	D2 ag-2 32 (no result: Anesthetic bind) | D3 arrestin ag inactive | D2 ag-3 inactive
Cc1nn(Cc2ccc([N+](=O)[O-])cc2)c(=O)n1-c1ccc(F)cc1	none
O=C(CSc1nnnn1-c1ccccc1)Nc1ncc(Cc2cc(Cl)ccc2Cl)s1	none
O=C(c1sccc1Cl)N1CCN(Cc2ccc3c(c2)OCO3)CC1	D2 antagonist 67, D2 ag-2 50 | D3 arrestin ag inactive | D2 ag-3 inactive
Cc1cccc(C(=O)NNC(=O)c2ccc(NS(=O)(=O)c3cccs3)cc2)c1C	none (no result: Anesthetic bind) | D3 arrestin ag inactive | D2 ag-3 inactive
CCNS(=O)(=O)c1ccc2c3c(cccc13)C(=O)N2	D2 ag-2 48 | D3 arrestin ag inactive | D2 ag-3 inactive
CC(=O)c1ccc(NC(=O)Cn2cnc(S(=O)(=O)N3CCc4ccccc43)c2)cc1	D2 ag-2 54.2 | D3 arrestin ag inactive | D2 ag-3 inactive
CCOC(=O)CC(NC(=O)Cn1nnc(-c2ccc(C(F)(F)F)cc2)n1)c1ccc(C)cc1 (stereo unspecified)	none (no result: D2 antagonist, D2 PAM-2, D2 ag-1)
CCCCC(=O)Nc1ncc(S(=O)(=O)c2ccc([N+](=O)[O-])cc2)s1	D2 ag-1 inconclusive
O=S(=O)(NCC(c1cccnc1)N1CCN(Cc2ccccc2)CC1)c1cc(F)ccc1F (stereo unspecified)	D2 antagonist 43, D2 ag-2 70 | D3 arrestin ag inactive | D2 ag-3 inactive
O=C1CC(c2ccccc2)NN1 (stereo unspecified)	none (no result: Anesthetic bind) | D3 arrestin ag inactive | D2 ag-3 inactive
Oc1cc2c(c(Cl)c1O)CCNCC2c1ccccc1 (stereo unspecified)	none (no result: D2 PAM-1, D2 antagonist, D2 ag-2)
Cc1cc(NC(=O)Nc2ccc3c(ccn3C)c2)sn1	none (no result: D2 PAM-1, Anesthetic bind, D2 antagonist, D2 ag-2)
Cn1c2ccccc2c(=O)c2c(=O)n(C3CCCCCC3)c(C3CCCCC3)nc21	D2 ag-2 40 | D3 arrestin ag inactive | D2 ag-3 inactive
COc1cccc(-c2cc(C(=O)N3CCOCC3)no2)c1	none
CCOC(=O)COc1ccc2c(c1)c(C(C)=O)c(C)n2-c1ccccc1	none
Cc1ccc(CNc2ccc(Cl)cc2[N+](=O)[O-])cc1	Anesthetic bind inconclusive
CC1C(=O)N(Cc2ccc([N+](=O)[O-])cc2)c2ccccc2N1C(=O)c1c(F)cccc1F (stereo unspecified)	none
C=CCn1c(SCc2nc(N)nc(N(C)C)n2)nnc1-c1cccnc1	none
CCCSCCCNC(=O)c1ccccc1NC(=O)C1=CSCCO1	none | D3 arrestin ag inactive | D2 ag-3 inactive
C=CCOc1ccc(C2C(C#N)=C(N)N(Nc3ccccc3)C3=C2C(=O)CCC3)cc1OC (stereo unspecified)	none
CN(C)S(=O)(=O)c1ccc(NC(=O)CN2CCN(c3ccccn3)CC2)cc1	D2 antagonist 30.2, D2 ag-1 inconclusive, D2 ag-2 65.0 | D3 arrestin ag 1.41µM | D2 ag-3 inconclusive
CCOc1ccccc1N(CC(=O)NCC1CCCO1)C(=O)CCC(=O)Nc1ccccn1 (stereo unspecified)	none
FC(F)(F)c1ccccc1NC(=S)N1CCN(c2ccccn2)CC1	D2 ag-2 41 | D3 arrestin ag inactive | D2 ag-3 inactive

From PubChem BioAssay
